# Laboratory results taken from PubChem BioAssay AID372 (MTDP, 2006).
# Hit rate of the full screen: of about 100,000 compounds, about 770 (0.77%) were called active. This is one part of a sample in which actives are shown more often than they occur. Values without a mark were called inactive. Cut-off read from the data, not from the text of the source: active = inhibition above about 50%; inactive = the rest.
# Biological target: Gag-Pol polyprotein (Human immunodeficiency virus type 1 group M subtype B (isolate HXB2)) (UniProt P04585)
# Experiment: RNase H inhibition, HIV 1 Gag Pol polyprotein, FRET biochemical assay, screening (AID 372)
# Details: HIV-1 RT RNase H, FRET RNA/DNA substrate fluorescence; at 10 µM; hits give high values
row,SMILES,inhibition
1,O=C(c1ccc(Cl)c(Cl)c1)c1ccc(N2CCOCC2)c([N+](=O)[O-])c1,54% (active)
2,COc1cccc(-c2csc(/C(C#N)=C\Nc3cc(OC)c(Cl)cc3OC)n2)c1,16%
3,COc1ccc(/C=C2\SC(=S)N(CCC(=O)Nc3cc(Cl)ccc3O)C2=O)cc1,53% (active)
4,O=C(COC(=O)c1ccc2c(c1)OCCO2)c1ccc(Br)cc1,0%
5,CC1=C(C(=O)OC2CCCCCC2)C(c2ccccc2I)NC(=O)N1C (configuration not stated),52% (active)
6,CCOc1ccc(-n2nc3ccc(NC(=O)c4ccc(C)c([N+](=O)[O-])c4)cc3n2)cc1,17%
7,Cc1ccc(C)c(OCCOc2ccc(/C=C3\SC(=S)NC3=O)cc2)c1,43%
8,COc1cc(NC(=S)NC(=O)c2ccc(Cl)cc2)ccc1NC(=O)c1ccco1,42%
9,Cc1ccc(N=Cc2ccc(OC3CSC3)cc2)cc1C,8%
10,CCOc1cc(C(=O)Nc2ccc(-c3nc4ccc(C)cc4o3)cc2)cc(OCC)c1OCC,10%
11,O=C(N/N=C/c1ccc2ccccc2c1)c1ccc(O)cc1,12%
12,Cc1ccc(C)c(OCCOc2cccc(/C=C3\SC(=S)NC3=O)c2)c1,54% (active)
13,COc1ccc(C2/C(=C(/O)c3ccc(Cl)cc3)C(=O)C(=O)N2CCCC(=O)O)cc1 (configuration not stated),4%
14,O=P(O)(OC(c1ccccc1)C(F)(F)F)c1ccccc1 (configuration not stated),2%
15,CN(C(=O)c1ccc(Cl)c([N+](=O)[O-])c1)c1ccccc1,17%
16,CCOc1ccccc1OCCOc1ccc(C=O)cc1,19%
17,O=Cc1cccc(OCc2ccc(Cl)cc2Cl)c1,32%
18,O=C(Nc1ccc(O)c(-c2nc3ccccc3o2)c1)c1ccc(F)cc1,6%
19,Cc1ccc(-n2nc3cc(C)c(NC(=O)c4ccc(Cl)cc4Cl)cc3n2)cc1,1%
20,CCCCN1C(=O)c2cccc3c(Cl)ccc1c23,44%
21,O=C(N/N=C/c1ccc(O)c(O)c1)c1ccc(O)cc1,37%
22,COc1ccc(N2C(=O)/C(=C/c3ccc(-c4ccc([N+](=O)[O-])c(C)c4)o3)SC2=S)cc1,64% (active)
23,Cc1ccc(-c2nc3cc(Cl)cc(Cl)c3o2)cc1N,0%
24,COc1ccc(S(=O)(=O)N(CC(=O)NCc2ccc(Cl)cc2)Cc2ccccc2)cc1,60% (active)
25,COc1ccc(O)c(CN2CCCCC2)c1,4%

row,SMILES,inhibition
1,C=CCN1C(=O)/C(=C/c2cc([N+](=O)[O-])ccc2OC)SC1=S,3%
2,Cc1ccc(C(=O)Nc2ccc(-c3nc4cc(Cl)cc(Cl)c4o3)cc2)cc1,11%
3,Cc1cc(NC(=O)c2ccc(C(C)(C)C)cc2)ccc1NC(=O)c1ccccc1,7%
4,O=C(N/N=C/c1cc([N+](=O)[O-])ccc1Cl)c1cc2ccccc2o1,35%
5,O=C1NC(=S)N(c2ccccc2)C(=O)/C1=C/c1cccn1-c1ccc(Cl)cc1,52% (active)
6,COc1ccc(N2C(=O)C(=O)/C(=C(\O)c3ccc([N+](=O)[O-])cc3)C2c2ccc(Br)cc2)cc1 (configuration not stated),4%
7,COc1ccc(/C=C/C(=O)NC(=S)Nc2ccc(S(=O)(=O)N=C(N)N)cc2)cc1,57% (active)
8,CCOc1ccc(-n2sc3c(c2=S)-c2cc(C)ccc2N(Cc2ccccc2)C3(C)C)cc1,32%
9,COc1cc(/C=N/N2C(=O)C3C4C=CC(C4)C3C2=O)cc(I)c1OC (configuration not stated),0%
10,O=C1/C(=C\c2cc3c(cc2[N+](=O)[O-])OCO3)SC(=S)N1c1ccccc1,24%
11,COc1ccc2ccccc2c1/C=N/NC(=O)c1ccc(-c2ccccc2)cc1,13%
12,CN(c1ccc(C(=O)Nc2cc(Cl)ccc2Cl)cc1)S(=O)(=O)c1ccccc1,54% (active)
13,COc1ccc2ccccc2c1-c1cc(C(=O)N/N=C/c2ccc(C)cc2)[nH]n1,13%
14,COc1ccc(Br)cc1C(=O)NC(=S)Nc1ccc(Cl)cn1,53% (active)
15,CCOC(=O)C1=NN(c2ccccc2)C(=O)/C1=C\c1ccc(F)cc1,0%
16,Cn1c(/C=C/c2ccc(Br)cc2)c([N+](=O)[O-])c(=O)n(C)c1=O,6%
17,O=C1NC(=S)N(c2ccccc2F)C(=O)/C1=C/c1ccc(N2CCCC2)o1,14%
18,CC(=O)c1cccc(NC(=O)C2CCCCC2)c1,0%
19,COc1ccc(-n2nc3cc(C)c(NC(=O)c4ccc(-c5ccc([N+](=O)[O-])cc5OC)o4)cc3n2)cc1,54% (active)
20,Cc1ccnc(NC(=O)c2cc(-c3ccc(C)c(C)c3)nc3ccccc23)c1,4%
21,CCOc1ccc(C(=O)NC(=S)Nc2ccc(-c3nc4ccc(C)cc4o3)cc2)cc1Cl,56% (active)
22,Cc1cc(/C=C(\C#N)C(=O)Nc2ccc(F)cc2)c(C)n1-c1ccc2c(c1)OCO2,7%
23,COc1ccccc1C(=O)NC(=S)Nc1cc([N+](=O)[O-])ccc1Cl,6%
24,COc1cc(OC)c(NC(=O)C(Cl)(Cl)Cl)cc1Cl,2%
25,COc1cc(C(=S)N2CCC(C)CC2)ccc1O,7%

row,SMILES,inhibition
1,Cc1cc(-c2ccc(/C=C3/C(=O)NC(=O)N(Cc4ccco4)C3=O)o2)ccc1Br,58% (active)
2,O=C(O/N=C/c1ccc([N+](=O)[O-])cc1)c1cccs1,1%
3,CCOC(=O)C1=C(C)NC2=C(C(=O)CC(c3ccc(OC)cc3)C2)C1c1ccc(O)cc1 (configuration not stated),11%
4,O=C(Nc1cccc(NC(=O)C(Cl)(Cl)Cl)c1)c1ccc(Cl)cc1Cl,13%
5,O=C1C2C3C=CC(CC3)C2C(=O)N1/N=C/c1ccccc1O (configuration not stated),0%
6,COc1ccc(C2=CC(=O)c3ccccc3C2=O)cc1,40%
7,CN1C(=O)/C(=C/c2cccn2-c2ccc([N+](=O)[O-])cc2)SC1=S,42%
8,O=C(NNC(=O)c1cccc(C(=O)NNC(=O)c2ccc(Br)cc2)c1)c1ccc(Br)cc1,53% (active)
9,N#CC1=C(N)Oc2cc(N)ccc2C1c1cccc(Oc2ccccc2)c1 (configuration not stated),5%
10,COc1ccc(C(=O)NNC(N)=S)cc1,0%
11,COc1ccc(-c2csc(/C(C#N)=C/Nc3ccc(S(=O)(=O)Nc4nccs4)cc3)n2)cc1,6%
12,CC(=O)C1=C(Nc2ccc(Br)cc2)CC(C)(O)C(C(C)=O)C1c1ccc([N+](=O)[O-])cc1 (configuration not stated),4%
13,CC1=C(C(=O)Nc2ccc(C)c(Cl)c2)C(c2cccc([N+](=O)[O-])c2)NC(=O)N1 (configuration not stated),6%
14,COC(=O)CSc1nc(N)c(C#N)c(-c2ccc(OC)cc2)c1C#N,4%
15,NC(=O)Cn1cc(/C=C2/C(=O)NC(=O)N(Cc3ccco3)C2=O)c2ccccc21,0%
16,COc1cc(C(=S)N2CCCCC2)ccc1O,0%
17,C/C(=N/Nc1cc(-c2ccccc2)nc(-c2ccccc2)n1)c1ccc(O)cc1,4%
18,CCOc1cc(CN2CCN(c3ccccn3)CC2)ccc1O,15%
19,O=C(/C=C/c1ccco1)Nc1nc(-c2ccc(Br)cc2)cs1,15%
20,Cc1ccc(-c2n[nH]c(=S)n2N=Cc2ccccc2OCC(=O)O)cc1,12%
21,COc1ccc(OC)c(NC(=O)c2cnccn2)c1,6%
22,O=C(N/N=C\c1ccc[nH]1)c1cccc2c3c([nH]c12)CCCC3,24%
23,Cc1ccc(/C(O)=C2\C(=O)C(=O)N(CCCC(=O)O)C2c2ccc(F)cc2)cc1 (configuration not stated),4%
24,CCOC(=O)c1c(C)oc2ccc(OC(=O)c3ccc(C)cc3)cc12,0%
25,CC(=O)Oc1cc(C)cc2oc(=O)c(Cc3ccccc3)c(C)c12,23%

row,SMILES,inhibition
1,O=C(Nc1nc(-c2ccc(Br)cc2)cs1)c1ccc([N+](=O)[O-])cc1,37%
2,COc1cc(/C=c2\sc3nc4c(C)c(C)ccc4n3c2=O)cc(OC)c1O,58% (active)
3,CCOc1ccc(/C=C2\SC(=NCc3ccccc3)N(Cc3ccccc3)C2=O)cc1,0%
4,O=C(COC(=O)c1ccc2c(c1)OCCO2)c1ccc(-c2ccccc2)cc1,14%
5,O=C1S/C(=C/c2ccc(O)c(O)c2)C(=O)N1c1ccccc1,60% (active)
6,O=C(N/N=C/c1cccc(O)c1O)c1cc(O)cc(O)c1,86% (active)
7,Clc1ccc(Nc2nc(Nc3ccc(Cl)cc3)nc(N3CCOCC3)n2)cc1,11%
8,O=C1c2ccccc2-c2onc3ccc(Oc4ccccc4)c1c23,2%
9,O=C(/C=C/c1ccc2c(c1)OCO2)Nc1ccccn1,6%
10,CC(=O)c1ccc(NC(=S)Nc2ccc3nccnc3c2)cc1,10%
11,Clc1ccc(Oc2cccc(CN3CCN(c4ccccc4)CC3)c2)cc1,17%
12,COc1cc(NC(=S)NC(=O)c2cccc(Cl)c2)ccc1NC(=O)c1cc2ccccc2o1,11%
13,Cc1ccc(-c2nc(N/N=C/c3ccccc3)c3ccccc3n2)cc1,10%
14,COc1cccc(/C=C2/SC(=S)N(CCC(=O)Nc3nnc(C)s3)C2=O)c1,7%
15,COc1ccc(CC(=O)Nc2ccc(Br)c(C)c2)cc1OC,12%
16,O=C1C=CC(=NS(=O)(=O)c2ccc(Cl)cc2)C=C1,28%
17,O=C(Nc1cccc(Cl)c1)OCCOc1cccc(F)c1,58% (active)
18,O=C(NC(=S)Nc1ccc2oc(-c3cc(Cl)ccc3Cl)nc2c1)c1cccc(F)c1,18%
19,COc1ccc(C2CC(C(F)(F)F)n3nc(C(=O)Nc4cc(OC)c(Cl)cc4OC)c(Cl)c3N2)cc1 (configuration not stated),14%
20,O=C(COc1ccc(Br)cc1Cl)Nc1ccc2c(c1)OCCO2,50% (active)
21,CCOC(=O)/C(=N/Nc1cccc(C)c1)c1csc(N)n1,10%
22,O=C1OC(c2ccccc2)=N/C1=C\c1ccc(F)c(Br)c1,16%
